# From PubChem BioAssay
# Calls of active or inactive are those of the source. Unless noted, how the calls were made is not given here.
# How the values were obtained:
# [1] = test system: Wnt5a (protein binding on small-molecule microarray); experiment: Wnt5a binders on small-molecule microarray, primary screen, biophysical, 635/667 nm fluorescence (AID 1142); conditions: 635 nm fluorescence, higher = more signal;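 further: fluorescence read at 667 nm with signal to noise per printed feature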
# [2] = cell viability in Huh7 cells, primary screen, cytotoxicity control for HCV replication inhibitor project, CellTiter-Glo luminescence, basal, 48 h (AID 1143); conditions: Huh7 HCV replicon, higher = more signal, called active from +8 up or from −8 down;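 further: Huh7 hepatoma cells carrying a hepatitis C replication reporter with no stimulus; test concentration not given here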
# [3] = P. aeruginosa biofilm formation inhibitors, primary screen, PAO1 strain, BacTiter-Glo luminescence, LB-PBS (AID 1144); conditions: 12 h, higher = more signal
# [4] = CREB reporter modulators without forskolin, primary screen, cell-based, PC12, CRE-LacZ reporter, unstimulated (AID 1145); conditions: no forskolin, luminescence, 4.5 h, higher = more signal, called active from +8 up or from −8 down
# [5] = CREB reporter modulators under forskolin, primary screen, cell-based, PC12, CRE-LacZ reporter, forskolin-stimulated (AID 1146); conditions: luminescence, 4.5 h, higher = more signal, called active from +8 up or from −8 down;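 further: PC12 cells with 6xCRE LacZ reporter stimulated by forskolin 10 µM; beta-galactosidase reporter signal reflecting CREB driven transcription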
# [6] = target: Streptavidin (Streptomyces avidinii) (UniProt P22629); experiment: streptavidin binders on small-molecule microarray, primary screen, artefact control for SMM compound annotation, biophysical, 635/667 nm fluorescence (AID 1147); conditions: streptavidin binding, higher = more signal;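 further: signal reflects streptavidin binding to arrayed compounds as a control protein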
# [7] = small-molecule binders of probe aInhba, primary screen, biochemical, small-molecule microarray, 635/667 nm fluorescence (AID 1148); conditions: higher = more signal;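 further: score merges 667nm spot fluorescence with signal-to-noise for antibody binding to printed compounds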
# [8] = target: Torsin-1A (Homo sapiens) (UniProt O14656); experiment: torsin A binders from cell lysate, primary screen, small-molecule microarray, wild-type, 635/667 nm (AID 1149); conditions: COS7 hTOR1A-WT lysate, 635 nm fluorescence, higher = more signal
# [9] = target: Torsin-1A (Homo sapiens) (UniProt O14656); experiment: small-molecule binders of mutant TOR1A in lysate, primary screen, cell lysate, small-molecule microarray, COS7 lysate, 635/667 nm fluorescence (AID 1150); conditions: COS7 hTOR1A mutant lysate, 635 nm fluorescence, higher = more signal;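 further: score pools 667 nm emission and signal to noise measuring lysate protein binding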
# [10] = test system: Sonic hedgehog protein (Shh); experiment: small-molecule binders of Shh protein, primary screen, biochemical, small-molecule microarray, 635/667 nm fluorescence (AID 1151); conditions: small-molecule microarray binding, 635 nm fluorescence; higher = more signal;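 further: Shh protein binding to compounds spotted on small-molecule microarray slides; score combines spot fluorescence intensity with signal-to-noise across triplicate slides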
# [11] = E. coli DRC41 culture turbidity changes, primary screen, E. coli filamentation inducer project, strain DRC41, OD650, 48 h (AID 1152);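 further: E. coli MC1000 strain DRC41 lacking acrAB efflux pump and sulA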; conditions: E. coli DRC41 (acrAB sulA), higher = more signal, called active from +8 up or from −8 down
# [12] = small-molecule binders of probe aLefty1, primary screen, biochemical, small-molecule microarray, 635/667 nm fluorescence (AID 1153); conditions: higher = more signal;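 further: score merges spot fluorescence with signal-to-noise ratio from the scanned slide images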
# [13] = PSAC antagonists in infected red cells, primary screen, cell-based, P. falciparum Indochina, OD700, 1 h (AID 1154); conditions: P. falciparum Indochina infected RBC osmotic lysis, higher = more signal, called active from +8 up or from −8 down
# [14] = PSAC antagonists in infected red cells, primary screen, cell-based, P. falciparum Indochina, OD700, 2 h (AID 1155);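 further: lysis reports solute entry through the parasite surface anion channel PSAC; channel blockers reduce lysis of infected cells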; conditions: P. falciparum Indochina infected erythrocytes, osmotic lysis OD700; higher = more signal, called active from +8 up or from −8 down
# [15] = osmotic lysis modulators in infected erythrocytes, primary screen, PSAC antagonist project, cell-based, P. falciparum Indochina, OD700, 3 h (AID 1156); conditions: higher = more signal, called active from +8 up or from −8 down
# [16] = PSAC antagonists in infected red cells, primary screen, cell-based, P. falciparum Indochina, OD700, 18 h (AID 1157); conditions: P. falciparum Indochina infected erythrocytes, osmotic lysis OD700, 18 h; higher = more signal, called active from +8 up or from −8 down
# [17] = modulators of S6 phosphorylation in cells, primary screen, cell-based, A549, cytoblot, luminescence, serum-stimulated (AID 1158); conditions: A549 phospho-S6 cytoblot, 5 h, higher = more signal;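 further: serum-stimulated A549 lung adenocarcinoma cells; signal is phosphorylated S6 detected by cytoblot immunostaining with HRP secondary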
# [18] = target: NADPH oxidase 2 (Homo sapiens) (UniProt P04839); experiment: NOX2-dependent H2O2 signal modulators, primary screen, NOX inhibitor project, cell-based, HEK293-NOX2, PMA-stimulated, Amplex Red fluorescence (AID 1159); conditions: 45 min, higher = more signal, called active from +8 up or from −8 down; further: test concentration not given here
# [19] = target: NADPH oxidase 4 (Homo sapiens) (UniProt Q9NPH5); experiment: NOX4-dependent H2O2 signal modulators, primary screen, NOX inhibitor project, cell-based, HEK293-NOX4, tetracycline-induced, Amplex Red fluorescence (AID 1160); conditions: 45 min, higher = more signal, called active from +8 up or from −8 down
# [20] = target: NADPH oxidase 5 (Homo sapiens) (UniProt Q96PH1); experiment: NOX5-dependent H2O2 signal modulators, primary screen, NOX inhibitor project, cell-based, HEK293-NOX5, Amplex Red fluorescence (AID 1161); conditions: HEK293-NOX5, ionomycin, 45 min, higher = more signal
# Sequence of NADPH oxidase 5 (Homo sapiens) (Q96PH1 whole entry, looked up): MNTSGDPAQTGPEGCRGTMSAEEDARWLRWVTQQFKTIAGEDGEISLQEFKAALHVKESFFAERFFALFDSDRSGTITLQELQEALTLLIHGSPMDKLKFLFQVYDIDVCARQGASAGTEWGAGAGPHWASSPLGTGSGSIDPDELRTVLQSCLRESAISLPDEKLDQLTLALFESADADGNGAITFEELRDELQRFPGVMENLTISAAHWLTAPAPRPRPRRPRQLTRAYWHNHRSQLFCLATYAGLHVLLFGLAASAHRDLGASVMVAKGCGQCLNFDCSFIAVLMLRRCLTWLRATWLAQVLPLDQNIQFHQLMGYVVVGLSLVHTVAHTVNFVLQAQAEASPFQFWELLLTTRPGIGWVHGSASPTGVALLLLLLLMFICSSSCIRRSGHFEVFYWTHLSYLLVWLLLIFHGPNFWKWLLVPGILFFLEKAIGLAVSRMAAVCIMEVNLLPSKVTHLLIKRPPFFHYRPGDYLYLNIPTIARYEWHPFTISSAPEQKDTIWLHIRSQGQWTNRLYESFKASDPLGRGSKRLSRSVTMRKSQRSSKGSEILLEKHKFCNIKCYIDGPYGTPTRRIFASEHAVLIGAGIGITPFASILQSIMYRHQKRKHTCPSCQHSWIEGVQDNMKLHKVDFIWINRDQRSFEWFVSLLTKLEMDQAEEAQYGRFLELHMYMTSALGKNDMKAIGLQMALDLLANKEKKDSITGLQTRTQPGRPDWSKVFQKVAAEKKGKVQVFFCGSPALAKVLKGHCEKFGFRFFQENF
# Sequence of NADPH oxidase 2 (Homo sapiens) (P04839 whole entry, looked up): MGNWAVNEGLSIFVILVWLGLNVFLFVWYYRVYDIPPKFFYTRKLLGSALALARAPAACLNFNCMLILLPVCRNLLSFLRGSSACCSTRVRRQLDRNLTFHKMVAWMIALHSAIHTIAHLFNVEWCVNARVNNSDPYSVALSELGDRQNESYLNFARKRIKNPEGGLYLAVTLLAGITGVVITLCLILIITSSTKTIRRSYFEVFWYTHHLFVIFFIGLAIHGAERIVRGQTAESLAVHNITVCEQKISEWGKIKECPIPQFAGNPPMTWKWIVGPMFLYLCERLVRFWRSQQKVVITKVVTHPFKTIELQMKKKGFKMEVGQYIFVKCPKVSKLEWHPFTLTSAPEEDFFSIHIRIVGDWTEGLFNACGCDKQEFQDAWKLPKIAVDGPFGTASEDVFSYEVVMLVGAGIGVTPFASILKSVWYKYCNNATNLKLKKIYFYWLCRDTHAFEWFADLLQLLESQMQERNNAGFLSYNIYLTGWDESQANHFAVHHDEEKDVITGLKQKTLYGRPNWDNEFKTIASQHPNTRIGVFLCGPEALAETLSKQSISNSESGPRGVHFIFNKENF
# Sequence of Torsin-1A (Homo sapiens) (O14656 whole entry, looked up): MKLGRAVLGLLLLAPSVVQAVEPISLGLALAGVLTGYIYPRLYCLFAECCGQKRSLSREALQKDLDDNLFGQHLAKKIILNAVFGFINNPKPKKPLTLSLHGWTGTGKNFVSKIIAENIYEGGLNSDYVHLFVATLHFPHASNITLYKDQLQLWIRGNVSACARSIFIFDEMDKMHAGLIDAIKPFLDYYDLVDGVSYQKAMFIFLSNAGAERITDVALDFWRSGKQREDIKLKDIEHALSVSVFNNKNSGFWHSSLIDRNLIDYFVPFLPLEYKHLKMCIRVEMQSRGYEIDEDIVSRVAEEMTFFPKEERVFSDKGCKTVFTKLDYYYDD
# Sequence of NADPH oxidase 4 (Homo sapiens) (Q9NPH5 whole entry, looked up): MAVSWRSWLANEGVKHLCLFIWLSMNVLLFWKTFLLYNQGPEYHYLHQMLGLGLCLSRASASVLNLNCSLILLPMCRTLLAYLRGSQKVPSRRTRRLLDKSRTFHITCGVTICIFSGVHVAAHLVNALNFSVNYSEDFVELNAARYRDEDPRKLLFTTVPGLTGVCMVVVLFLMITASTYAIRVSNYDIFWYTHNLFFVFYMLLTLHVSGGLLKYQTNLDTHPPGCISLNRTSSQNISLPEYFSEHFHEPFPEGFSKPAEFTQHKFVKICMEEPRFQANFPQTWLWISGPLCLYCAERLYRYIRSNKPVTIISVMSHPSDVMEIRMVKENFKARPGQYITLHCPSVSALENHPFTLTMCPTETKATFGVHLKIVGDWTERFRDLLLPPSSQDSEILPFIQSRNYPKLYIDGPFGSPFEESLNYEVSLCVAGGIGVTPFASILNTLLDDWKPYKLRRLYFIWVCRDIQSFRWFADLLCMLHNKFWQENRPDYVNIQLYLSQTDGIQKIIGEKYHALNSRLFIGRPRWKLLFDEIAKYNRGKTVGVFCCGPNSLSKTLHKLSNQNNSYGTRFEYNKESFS
# Sequence of Streptavidin (Streptomyces avidinii) (P22629 whole entry, looked up): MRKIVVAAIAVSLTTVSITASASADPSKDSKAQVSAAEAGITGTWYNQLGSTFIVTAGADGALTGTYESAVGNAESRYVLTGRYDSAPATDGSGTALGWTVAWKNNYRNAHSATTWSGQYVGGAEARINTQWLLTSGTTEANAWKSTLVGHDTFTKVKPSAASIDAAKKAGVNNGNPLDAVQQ
Compound,composite z-score [1],z-score [2],z-score [3],z-score [4],z-score [5],composite z-score [6],composite z-score [7],composite z-score [8],composite z-score [9],composite z-score [10],z-score [11],composite z-score [12],z-score [13],z-score [14],z-score [15],z-score [16],z-score [17],z-score [18],z-score [19],z-score [20]
COC(=O)CC=C[C@@H](C)[C@@H](C=NOC[C@@H](C)[C@H](OCc1ccccc1)C(C)C)OC,0.0814,-0.112 (inactive),-0.0142 (inactive),0.848 (inactive),0.0112 (inactive),-0.437,-0.161,0.155,-0.0103,0.359,0.14 (inactive),-0.29,2.17 (inactive),0.319 (inactive),-0.728 (inactive),-0.0741 (inactive),0.391,0.64 (inactive),-0.614 (inactive),-2.2
CC(C)CON=C1C[C@@H](O)[C@@H](O)[C@@H]2[C@@H]3C(=O)N(c4ccc(F)cc4F)C(=O)[C@@H]3CC[C@@H]12,-0.0608,-3.38 (inactive),-0.419 (inactive),0.151 (inactive),0.391 (inactive),0.744,-0.0719,1.29,0.218,0.583,-0.177 (inactive),-0.0984,1.3 (inactive),-0.913 (inactive),-0.116 (inactive),-2.29 (inactive),-0.164,-1.11 (inactive),-1.87 (inactive),-3.22
COC(=O)[C@@H]1CC[C@H](C)[C@@H](c2ccc(Br)cc2)N1,0.224,0.336 (inactive),-0.984 (inactive),0.372 (inactive),-0.257 (inactive),0.0708,0.0705,0.387,0.0795,-0.0173,-0.824 (inactive),-0.0879,-0.452 (inactive),-0.219 (inactive),-0.772 (inactive),-0.0454 (inactive),-0.0984,1.62 (inactive),-1.48 (inactive),-0.595
CCOC(=O)[C@H](Cc1ccccc1)NC(=O)CCC1CC(OC(=O)NCc2ccc3c(c2)OCO3)CC2(CCCC(COC(=O)NCCOc3ccccc3)O2)O1 (stereo not given in full),0.0544,-0.464 (inactive),-1.09 (inactive),-0.793 (inactive),-0.361 (inactive),0.411,-0.177,0.662,0.184,1.6,0.0897 (inactive),-0.239,-1.84 (inactive),0.179 (inactive),-0.0818 (inactive),0.0514 (inactive),-0.138,0.339 (inactive),0.519 (inactive),0.653
